# Compounds with a hit are over-represented: about 3.3% of the library has one in this group of screens.
# FGF22 binding = binders of human FGF22 protein, primary screen, FGF22 synaptogenesis inhibitor project, biophysical, thermal shift, single point | activity (Tm shift, normalised), % at 9.99 µM | recombinant FGF22 thermal shift, SYPRO orange fluorescence; percent of sucrose octasulfate shift, DMSO zero | hit rate 1.5% among 340,000 | Fibroblast growth factor 22 (Homo sapiens), Q9HCT0;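 active means mean Tm shift, scaled 0 neutral to 100 positive control, at about 1.3% or above, every replicate too, limit read from the data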
# CASP6 VEID inh = human caspase-6 inhibitors, primary screen, biochemical, VEID-R110 fluorescence, single point, set 2; P55212; purified caspase-6, Z-VEID-R110 cleavage fluorescence; inhibition, % at 12.5 µM; hit rate 0.53% among 350,000;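 active means mean inhibition across replicates at least about 35%, with every replicate also reaching that limit, limit read from the data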;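 further: 0% = median of neutral control wells and 100% = no fluorescence left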
# Target sequence (P55212 24-179 limits assumed): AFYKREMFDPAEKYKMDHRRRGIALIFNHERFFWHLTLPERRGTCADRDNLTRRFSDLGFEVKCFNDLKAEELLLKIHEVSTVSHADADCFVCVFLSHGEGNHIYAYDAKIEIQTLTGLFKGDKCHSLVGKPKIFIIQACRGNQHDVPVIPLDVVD
# Target sequence (P55212 194-293 limits assumed): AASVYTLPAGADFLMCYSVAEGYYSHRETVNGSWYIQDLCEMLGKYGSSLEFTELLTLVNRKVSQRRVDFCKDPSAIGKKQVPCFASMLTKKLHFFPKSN
# ERAP1 HTS inh = human ERAP1 aminopeptidase inhibitors, primary screen, biochemical, single point, plate reader | Endoplasmic reticulum aminopeptidase 1 (Homo sapiens), Q9NZ08 | recombinant ERAP1, Leu-AMC fluorescence, 60 min | inhibition, % at 10.7 µM | hit rate 0.15% among 340,000 | AID 652197, 2013;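 active means mean replicate inhibition of at least 30%, or all replicates individually reaching that 30% level; inactive means mean below 30% and not every replicate reaching it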;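 further: 0% = neutral control wells and 100% = L-leucinethiol positive control wells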
# SIRT5 inh = SIRT5 desuccinylase inhibitors, primary screen, biochemical, fluorescence imaging, single point, set 5. inhibition, % at 15 µM. Purified SirT5, succinyl-peptide AMC, trypsin-coupled fluorescence. hit rate 1.1% among 330,000. NAD-dependent protein deacylase sirtuin-5, mitochondrial (Homo sapiens), Q9NXA8; in the data active means inhibition above about 15%
# INS-1E GSIS act = GLuc luminescence reporter in INS-1E cells, primary screen for activators of glucose-dependent secretion of insulin | INS-1E GLuc reporter insulin secretion, 2-3 h | AID 743287, 2014 | activation, % at 16.6 µM | hit rate 0.61% among 370,000;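 active means lowest replicate activation of at least 40%, so every replicate reaches that level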;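 further: 0% = median of neutral control wells and 100% = median of IBMX positive control wells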
# * hit, by the source's call; / = not tested or not shown; ! = a repeat was not active.
SMILES,FGF22 binding,CASP6 VEID inh,ERAP1 HTS inh,SIRT5 inh,INS-1E GSIS act
C[C@@H]1CN([C@H](C)CO)C(=O)c2cc(NC(=O)CCN3CCOCC3)ccc2O[C@H]1CN(C)CC1CCCCC1,0,/,/,/,11
COc1ccc(S(=O)(=O)Nc2ccc3c(c2)C(=O)N([C@@H](C)CO)C[C@H](C)[C@H](CN(C)S(=O)(=O)c2c(C)noc2C)O3)cc1,0,-2,-1,-5,8
COC(=O)c1cc2c(n(Cc3ccccc3)c1=O)CCCC2=O,43*,3,1,/,12
Cn1ccsc1=NC(=O)c1cccc(OC(F)F)c1,0,0,-2,4,9
CC(C)NC(=O)N1C[C@@H]2[C@H](c3ccccc31)[C@@H](CO)N2C(=O)c1ccccc1,0,-4,1,-2,20
O=C(NN=Cc1ccc([N+](=O)[O-])cc1)c1ccncc1,44*,2,2,/,/
Cc1cc(C)n(CC(=O)NNC(=O)COc2ccc(Cl)cc2Cl)n1,0,0,1,15*,1
COc1ccc(CNC(=O)C[C@H]2C[C@@H]3c4cc(NC(=O)CN(C)C)ccc4O[C@@H]3[C@H](CO)O2)cc1,1,3,1,3,-1
N#C[C@@H]1[C@@H](c2ccccc2C2=CCCC2)[C@H](CO)N1C(=O)NC1CCCCC1,/,2,-1,6,-12
O=C(OC1CCOC1=O)c1cc(-c2ccc(Cl)cc2)nc2ccccc12 (configuration not stated),0,10,-3,-4,56*
O=c1c2cc(-c3ccccc3)sc2nc2n1CCC2,44*,-3,-3,-5,-22
COc1ccc(/C=C2\SC(=S)N(C(C(=O)O)c3ccccc3)C2=O)c(OC)c1 (configuration not stated),0,15,-18,12,0
COC(=O)/C=c1/sc2n(c1=O)CCN=2,/,/,/,/,0
C[C@@H]1CN([C@H](C)CO)C(=O)Cc2cc(NC(=O)Cc3ccccc3)ccc2O[C@@H]1CN(C)Cc1ccc(C(F)(F)F)cc1,-1,1,3,16*,-33
O=C(CCCn1cc([N+](=O)[O-])cn1)N1CCCCC1,0,-2,-1,-1,1
CC(=O)Nc1ncc2c(n1)CC(c1ccco1)CC2=O (configuration not stated),/,3,-2,16*,10
COc1cc(C(=O)NCCCc2nc3ccccc3n2Cc2cc(C)ccc2C)cc(OC)c1OC,0,1,7,19*,/
CC(=O)N1CCc2c(sc(NC(=O)c3ccc([N+](=O)[O-])o3)c2C#N)C1,0,38*,27,3,-9
COCCNc1nc(Oc2ccc(C(N)=O)cc2)c2sccc2n1,0,-3,-1,/,92*
O=C(Nc1cc(F)ccc1F)N1CCCCN2[C@H](CO)[C@H](c3ccc(-c4ccccc4)cc3)[C@H]2C1,0,-1,-2,29*,-18
CC(C)NC(=O)N(C)C[C@@H]1Oc2ccc(NS(=O)(=O)c3ccc(Cl)cc3)cc2CC(=O)N([C@@H](C)CO)C[C@H]1C,0,-1,0,-1,-11
COc1ccc2c3c(n(C)c2c1)[C@@H](CO)N(CC1CCOCC1)CC31CCN(Cc2nccs2)CC1,0,2,3,-2,-17
Cc1noc(C)c1S(=O)(=O)Nc1ccc2c(c1)C(=O)N([C@@H](C)CO)C[C@@H](C)[C@H](CN(C)Cc1ccc(C(=O)O)cc1)OCCCC[C@@H](C)O2,1,0,-6,-1,4
CC(OC(=O)/C=C/c1ccccc1)C(=O)Nc1ccc2c(c1)OCCO2 (configuration not stated),0,0,-1,20*,8
O=C(c1ccc(F)cc1)N1CC(=O)N2[C@H](CO)[C@@H](c3ccc(C#CC4CC4)cc3)[C@@H]2C1,/,0,0,4,1
COc1ccc(NC(=O)Nc2ccc3c(c2)CC(=O)N([C@@H](C)CO)C[C@@H](C)[C@@H](CN(C)C)O3)cc1,0,-3,0,-4,1
COc1ccc(C(CNC(=O)/C=C/c2c(Cl)nc3ccccn23)N(C)C)cc1 (configuration not stated),0,-13,0,7,1
